Holding throughout (assay): NCI-60 one-dose screen, 48 h (100 = growth as untreated, 0 = no growth, -100 = all killed)
Common to all, as to conditions: 10 µM unless noted

In test [1] the test system is EKVX NSCLC.
Test [2] concerns CCRF-CEM leukemia.
Test [3] has as its system MOLT-4 leukemia.
Test [4] concerns SR leukemia.
Test [5] deals with RPMI-8226 leukemia.
Test [6] relates to OVCAR-5 ovarian.
Test [7] has as its system NCI/ADR-RES ovarian.
For test [8], the system named is UO-31 renal.
Test [9] deals with ACHN renal.
The subject of test [10] is CAKI-1 renal.
Test [11] deals with A498 renal.
The test system of test [12] is OVCAR-8 ovarian.
In test [13] the test system is OVCAR-4 ovarian.
Test [14] deals with SK-OV-3 ovarian.
Test [15] has as its system IGROV1 ovarian.
For test [16], the system named is OVCAR-3 ovarian.
Test [17] concerns HS 578T breast.
The test system of test [18] is T-47D breast.
Test [19] deals with TK-10 renal.

Experimental findings from PubChem BioAssay (NCI) are described below.

This is part of a sample that, as a whole, favours compounds with a hit. Of some 83,000 tested, about 20% had one in any assay.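 How to read the values: 0–100, growth inhibition (40 = 60% inhibited); 0, no net growth; -100 to 0, cell death (-40 = 40% of starting cells died; -100 = all dead).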 A number with no mark means an inactive call. The source made the active and inactive calls. How the source made its calls: active means growth percent below 10; inactive means the rest.

Consider `CC(C)Sc1nc(Nc2ccc(S(N)(=O)=O)cc2)c(C#N)c(-c2ccc(F)cc2)n1`, for which the growth was 50.9% in [1]; 36.6% in test [2]; 49.9% in test [3]; -36.9% (active) in [4]; 58.1% in test [5]; 67.3% in test [6]. Moreover, the growth in test [7] is 32.5%.

As to `CC(C)(O)c1cncc(-c2ccc3ncnc(N4CCc5cc(F)c(Cl)cc54)c3c2)c1`, the growth in test [1] is -2.39% (active); in test [8], 6.25% (active); in [9] it was 11.3%; in [10], 10.6%; in test [11] it was -39.6% (active); in test [2], 22.2%. The growth was 0.627% (active) in [3]; 6.02% (active) in test [5]; 25.9% in test [12]; 25.9% in [6]; 20.2% in [13]; 1.96% (active) in test [14]. Also, the growth was -35.7% (active) in [15]; 5.16% (active) in [16]; -8.48% (active) in [17]; 31.1% in test [7]; 4.63% (active) in test [18].

Consider `Cn1cc(-c2cc(N)n3nc(-c4cn(C)c5ccc(Br)cc45)cc3n2)c2cc(Br)ccc21`, for which the growth in test [1] was 90.7%; in [19], 133%; in test [9], 92.2%; in test [11], 102%; in [2], 22.8%; in test [3] it was 48.9%. Besides, the growth is -13.5% (active) in test [4]; 64.3% in test [5]; 86.8% in test [12]; 100% in [6]; 86.1% in test [13]; 110% in test [14]. Also, the growth in test [15] is 76.4%; in test [16], 109%; in test [17], 111%; in test [7], 86.5%; in test [18], 101%.

With `CCN1C(=S)N(CC)C2C1N=C(SC)N2/N=C/C=C/c1ccccc1[N+](=O)[O-]` (stereo not drawn), the growth in [1] is 93.6%; in test [19], 125%; in test [9], 78.1%; in test [10], 76.5%; in test [11] it was 111%; in [3], 82.1%. Moreover, the growth in [4] is 75%; in [5], 83.4%; in test [12], 84.7%; in [6], 98.2%; in test [13], 83.6%; in test [14] it was 109%. Moreover, the growth in [15] was 106%; in test [16] it was 121%; in test [17], 88.1%; in test [7] it was 94.3%; in test [18] it was 88.4%.

On to `COc1cc(/C=C/C(=O)c2cc(OC)c(OC)c(OC)c2)ccc1Oc1nc(NCCO)nc(N2CCOCC2)n1`, for which the growth in test [1] was 11.2%; in [8] it was 20.9%; in test [19] it was 20.9%; in test [9], -52.5% (active); in [10], 15.6%; in [2], 0.121% (active). The growth in test [3] was 6.72% (active); in test [4], -0.481% (active); in test [5], -24.9% (active); in [12] it was 21.2%; in [6], 18.3%; in test [13], 20%. For the same molecule, the growth in test [14] was 7.04% (active); in test [15] it was 1.1% (active); in [16] it was -3.03% (active); in test [17], 7.51% (active); in [7], 64.5%; in [18], 19.2%.

On to `O=C(CCCN1C(=O)/C(=C/c2ccccc2F)SC1=S)N1CCOCC1`, for which the growth in test [1] was 89.5%; in test [8], 72.2%; in test [9] it was 78.1%; in test [10], 89.2%; in test [11], 82.8%; in test [2], 71.6%. Further, the growth is 91.3% in [3]; 68% in test [4]; 75.1% in test [5]; 99% in [12]; 94.5% in test [6]; 88.4% in test [13]. Besides, the growth was 114% in test [14]; 84.4% in test [15]; 112% in test [16]; 99.4% in test [17]; 104% in [7]; 45.6% in test [18].

For the molecule `Cn1c(SCC(=O)Nc2ccc(-c3nc4ccc([N+](=O)[O-])cc4[nH]3)cc2)nc2ccccc2c1=O`, the growth is 84.5% in [1]; 132% in test [19]; 65.6% in [9]; 45.9% in test [10]; 86.8% in test [2]; 77.5% in test [3]. In addition, the growth in [4] was 82.4%; in test [5], 94.7%; in [12] it was 77.8%; in test [6] it was 96%; in test [13] it was 67.5%; in [14], 120%. For the same molecule, the growth in test [15] is 75.9%; in [16] it was 90.6%; in test [17], 81.5%; in [7] it was 88.9%; in [18], 72.1%.

For `C#Cc1nc(C2=C(C)C(OC(=O)CCC(=O)O)CC2)cs1` (stereo not drawn), the growth in test [1] is 99.2%; in test [8], -19.3% (active); in [19] it was 157%; in test [9] it was 103%; in test [10], 101%; in test [2], 93.9%. In addition, the growth is 64.1% in [4]; 99.3% in test [12]; 125% in [6]; 108% in test [13]; 125% in [14]; 5.79% (active) in test [15]. In addition, the growth in test [16] is 121%; in test [17], 92.5%; in [7], 89.7%; in test [18] it was 98%.

As for `COc1ccc(C(=O)c2cc(C(=O)/C=C/c3c(Cl)cccc3Cl)c3cc(C)ccn23)cc1`, the growth in test [1] is 92.1%; in test [8], 96.6%; in [19] it was 119%; in test [9], 101%; in test [10] it was 89.9%; in test [11], 86.4%. Moreover, the growth is 99.8% in [2]; 97% in test [4]; 92.6% in [5]; 100% in [12]; 102% in test [6]; 106% in test [13]. For the same molecule, the growth is 95.9% in test [15], 103% in test [16], 95.7% in test [17] and 91.7% in [18].

`COc1cccc(N2CCN(c3ncnc4c3[nH]c3ccc(F)cc34)C[C@@H]2C)c1`: the growth is -0.593% (active) in test [1]; -98.8% (active) in [8]; -31.6% (active) in [19]; -12.9% (active) in [9]; -28.6% (active) in [10]; -23.1% (active) in [11]. The growth in [2] was -16.1% (active); in [4], -22.8% (active); in [5], -34.7% (active); in test [12], -96.7% (active); in [6], 0.0989% (active); in test [13], -56.5% (active). The growth in [14] is -3.28% (active); in [15] it was -30.2% (active); in test [16], -7.65% (active); in test [17], -18.7% (active); in [7], 7.77% (active); in test [18], -52.6% (active).

Turning to `CCCC(=O)NC(c1ccc2c(c1)OC(F)(F)O2)c1cc(C)c2cccnc2c1O` (stereo not drawn), the growth in test [1] is 23.1%; in test [8], 6.46% (active); in test [19], 54.8%; in test [9], 6.71% (active); in [10] it was 12.8%; in test [11], 6.01% (active). For the same molecule, the growth is 9.16% (active) in test [2]; 15.3% in test [3]; 13% in [4]; 29.1% in test [5]; 14.3% in test [12]; 42% in [6]. Moreover, the growth in [13] is 33.7%; in test [14] it was 9.65% (active); in test [15] it was 12.7%; in test [16], 24.8%; in [17], 38.5%; in test [7] it was 18.8%. For the same molecule, the growth in test [18] was 23.9%.

In the case of `Cc1cccc2sc(/N=C(\N)C(Br)Br)nc12`, the growth is 19.9% in [1]; 30.6% in [8]; -13.5% (active) in test [9]; 3.85% (active) in [10]; 38.7% in [11]; 1.81% (active) in test [2]. In addition, the growth in [3] was 2.63% (active); in test [4], -23.6% (active); in [5], 2.19% (active); in [12], 32.7%; in [6], 41.2%; in test [13] it was 64.7%. For the same molecule, the growth in test [14] is 87.5%; in [15], -65.7% (active); in [16] it was 29.2%; in test [17], 37.2%; in [7] it was 17.6%; in test [18] it was 41.4%.

As to `Nc1cc(-c2c[nH]c3ccc(Cl)cc23)nc2cc(-c3c[nH]c4ccc(Cl)cc34)nn12`, the growth in test [1] is 54.4%; in test [8] it was 61.3%; in [19], 66.2%; in test [9], 24.3%; in test [10], 35.6%; in test [11], 32.2%. Moreover, the growth in test [2] was 42%; in test [4], 10.1%; in test [5], 59.4%; in test [12], 70.7%; in [6], 59.7%; in test [13], 58.6%. For the same molecule, the growth in test [14] was 119%; in test [15], 41.7%; in [16], 75.9%; in [17] it was 74.3%; in test [7], 60.4%; in [18], 51.6%.

`COc1cccc(NC2=CC(=O)C(C)=C(C)C2=O)c1`: the growth in test [1] was 36.7%; in [8], 86%; in test [9] it was 70.9%; in test [10] it was 93%; in test [11] it was 67.2%; in test [2], 15.8%. The growth in test [4] was 23.2%; in [5] it was 17.5%; in test [12], 16.9%; in [6], 101%; in [13], -1.68% (active); in test [15], 40%. Further, the values for the growth in test [16], in [17] and in [18] were 0.294% (active), 112% and 47.7%, respectively.

Turning to `Fc1ccc(-c2cc3nc(C(Cl)Cl)nc(-c4ccccc4)n3n2)cc1`, the growth is 1.49% (active) in test [1]; 3.9% (active) in test [8]; -23.9% (active) in [19]; -27.2% (active) in test [9]; -17.5% (active) in test [10]; -59.9% (active) in [11]. Besides, the growth was 55.7% in test [2]; 23.6% in test [3]; 3.78% (active) in [4]; -16.1% (active) in test [5]; 8.61% (active) in test [12]; -20.3% (active) in test [6]. Moreover, the growth is -16.9% (active) in test [13]; -18.6% (active) in test [14]; 46.5% in test [15]; -43.1% (active) in test [16]; -18% (active) in [17]; 10.6% in test [7]. Also, the growth in test [18] is 22.1%.

In the case of `N[C@@H](Cc1cn(-c2ccnc3ccccc23)nn1)C(=O)O`, the growth in test [1] was 98.5%; in test [8], 88.2%; in test [19], 101%; in test [9] it was 96.1%; in test [10] it was 97.3%; in test [11], 110%. Also, the growth in test [2] was 103%; in test [3], 107%; in test [4] it was 95.1%; in test [5], 106%; in test [12], 104%; in test [6], 101%. Besides, the growth is 109% in [13]; 101% in [14]; 102% in test [15]; 109% in test [17]; 103% in test [7]; 101% in test [18].
